Measurements reported in PubChem BioAssay (NCATS).
Inconclusive results are not listed. The source made the active and inactive calls. Unless noted, calls follow the shape of the dose curve; as a rule, active = well fitted curve in either direction with a large enough effect (not every such curve was filed as active); inconclusive = small, poorly fitted or top-dose-only effect, or another doubt; inactive = flat fitted curve, though single readings scatter.

How the values were obtained:
[1] = molecular target: Lysosomal acid glucosylceramidase (Homo sapiens) (UniProt P04062); test: Glucocerebrosidase-p2 (AID 348; in the data active = potency below about 10 µM; also: potency is read from the fitted curve at half-maximal effect); conditions: purified GBA, blue fluorogenic substrate, 40 min
Summary of the method: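 Compounds titrated from 0.6 nM upwards against 0.2 nM enzyme in pH 5.9 citric acid/KH2PO4, taurocholate, tween-20; blue fluorogenic substrate 80 uM, 40 min room temperature, stopped and read Ex 365/Em 440 for AC50.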

[2] = AP1 Signaling Pathway (AID 357); conditions: ME-180 AP-1-bla reporter, EGF-induced, beta-lactamase ratio, 5 h; at 7.69 µM (top of the series) unless noted;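 also: ME-180 reporter cells stimulated with EGF at its EC50 level; % is scaled to controls: 0 for no effect and ±100 for the full control effect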
Summary of the method: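 First, ME-180 AP-1-bla cells were cultured overnight at 37 °C in low-serum Opti-MEM. Next, titrated compounds with EC50 EGF were incubated 5 hours. Finally, CCF4 was added for 2.5 hours and the 460/530 nm ratio recorded.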

[3] = molecular target: Cytochrome P450 1A2 (Homo sapiens) (UniProt P05177); test: p450-cyp1a2 (AID 410; calls by dose curve; also: potency is read from the fitted curve at half-maximal effect;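 as to activity change, negative = inhibition: -100% = full effect of reference inhibitor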); conditions: recombinant CYP1A2, luciferin-ME demethylation, luminescence; series mostly up to 11.4 µM
Summary of the method: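 Human CYP1A2 (20nM) demethylated Luciferin-ME at its Km (100uM) in 100mM KPO4. After 10 min compound preincubation, NADPH regeneration ran the reaction 60 min at room temperature. Luciferin was read by luminescence, normalized to 57 uM furafylline.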

[4] = NFAT Signaling Pathway (AID 444); conditions: Jurkat NFAT-bla M1, carbachol, beta-lactamase ratio, 5 h; at 7.69 µM (top of the series) unless noted;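 also: carbachol stimulus at about its EC50 of 1 µM final; % is scaled to controls: 0 for no effect and ±100 for the full control effect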
Summary of the method: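 Jurkat cells with NFAT-driven β-lactamase reporter and co-expressed M1 receptor, stimulated with carbachol (final 1 uM, ~EC50), compound titration, 5 h at 37 °C. CCF4 loaded 1 h at RT; 460/530 nm ratio gave %activity and AC50.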

[5] = Stat Signaling Pathway (AID 446); conditions: ME-180 SIE beta-lactamase reporter, IL-6 stimulated, 5 h; at 7.69 µM (top of the series) unless noted;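 also: ME-180 cervical cancer cells given 40 pM IL-6 alongside compound; SIE-controlled beta-lactamase reporter measured as 460/530 nm FRET emission ratio; % is scaled to controls: 0 for no effect and ±100 for the full control effect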
Summary of the method: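 ME-180 SIE-bla cells; overnight plating; cpd + IL-6 40 pM, 5 h, 37 C; LiveBLAzer 2.5 h RT; 460/530 nm emission ratio. Normalized to 300 pM IL-6 and 125 nM JAK inhibitor controls.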

[6] = molecular target: Glucocorticoid receptor (Homo sapiens) (UniProt P04150); test: GR-GFP Redistribution (AID 450;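 active = compounds whose dose series gives a full or clear partial fitted curve of increased nuclear translocation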; also: potency is read from the fitted curve at half-maximal effect); conditions: U2OS GR-GFP nuclear translocation, laser cytometry, 2 h
[7] = molecular target: Glucocorticoid receptor (Homo sapiens) (UniProt P04150); test: GR-EFC Redistribution (AID 451; calls by dose curve; also: potency is read from the fitted curve at half-maximal effect); conditions: CHO-K1 GR-EFC translocation, beta-gal luminescence, 2 h
Summary of the method: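 CHO-K1 cells expressing nuclear EA and GR-ED fragments of b-gal; compounds titrated up to 46 uM final, 2 h at 37 C. GR nuclear translocation read as complemented b-gal luminescence after 1 h RT detection.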

[8] = molecular target: Mitogen-activated protein kinase 10 (Mus musculus) (UniProt Q61831); test: JNK3 AlphaScreen Assay (AID 530); conditions: JNK3 lysate, c-Jun phosphorylation; series mostly up to 11.4 µM;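 also: kinase came from lysate of stimulated human HepG2 cells; signal reports phosphorylation of biotinylated GST-cJun 1-79 at Ser73 with 10 µM ATP; % is scaled to controls: 0 for no effect and ±100 for the full control effect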
Summary of the method: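 qHTS format: compounds tested as titrations against IL-1beta/TNF-alpha-activated HepG2 lysate JNK3 with biotin-GST-cJun substrate and 10 uM ATP at room temperature. Loss of anti-phospho-cJun AlphaScreen signal indicates inhibition.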

[9] = molecular target: 3',5'-cyclic-AMP phosphodiesterase 4B (Homo sapiens) (UniProt Q07343); test: qHTS Assay for Inhibitors of PDE-IV (AID 607; active = well fitted activation curve with a large enough effect in the main read-out, with a control signal flat, not every such curve was filed as active; also: % of control where 0% means no effect); conditions: HEK293 ACTOne CNG channel cells, membrane potential fluorescence; series mostly up to 22.9 µM
Summary of the method: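 ACTOne HEK293 cells carry a modified cAMP-gated CNG channel and express endogenous PDE4; plated 1000 cells/well, compounds up to 22.9 uM final. Membrane-potential dye fluorescence (ex 535/em 590) was read; parental cells received 10 uM forskolin + 100 uM RO 20-1724.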

[10] = molecular target: Cytochrome P450 2D6 (Homo sapiens) (UniProt P10635); test: qHTS Assay for Inhibitors and Substrates of Cytochrome P450 2D6 (AID 891; active = well fitted inhibition curve with a large enough effect;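 also: luciferin methyl ether substrate demethylated by CYP2D6 with NADPH regeneration; % is scaled to controls: 0 for no effect and ±100 for the full control effect; nearly all actives have a fitted effect of over 60% in size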); conditions: recombinant CYP2D6, luciferin-ME EGE luminescence; series mostly up to 11.4 µM
Summary of the method: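 Human CYP2D6 (5 nM) with 30 uM Luciferin-ME EGE (at Km) in 100 mM KPO4, compound preincubated 10 min, then NADPH regeneration system for 60 min at room temperature. Luciferin read by luminescence; normalized to 1.43 uM quinidine.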

[11] = molecular target: Cytochrome P450 2C19 (Homo sapiens) (UniProt P33261); test: qHTS Assay for Inhibitors and Substrates of Cytochrome P450 2C19 (AID 899; active = well fitted inhibition curve with a large enough effect; also: nearly all actives have a fitted effect of over 60% in size; also: potency is read from the fitted curve at half-maximal effect); conditions: recombinant CYP2C19, luciferin-H EGE luminescence; series mostly up to 11.4 µM
Summary of the method: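 Signal comes from luciferase acting on luciferin released by CYP2C19-mediated hydroxylation of Luciferin-H EGE, 10uM (KM). Assay mix: 5nM enzyme, 50mM KPO4; 60 min at 37C with NADPH regeneration. Data normalized against 57uM ketoconazole.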

Chain of Cytochrome P450 2D6 (Homo sapiens) (P10635 whole entry, looked up): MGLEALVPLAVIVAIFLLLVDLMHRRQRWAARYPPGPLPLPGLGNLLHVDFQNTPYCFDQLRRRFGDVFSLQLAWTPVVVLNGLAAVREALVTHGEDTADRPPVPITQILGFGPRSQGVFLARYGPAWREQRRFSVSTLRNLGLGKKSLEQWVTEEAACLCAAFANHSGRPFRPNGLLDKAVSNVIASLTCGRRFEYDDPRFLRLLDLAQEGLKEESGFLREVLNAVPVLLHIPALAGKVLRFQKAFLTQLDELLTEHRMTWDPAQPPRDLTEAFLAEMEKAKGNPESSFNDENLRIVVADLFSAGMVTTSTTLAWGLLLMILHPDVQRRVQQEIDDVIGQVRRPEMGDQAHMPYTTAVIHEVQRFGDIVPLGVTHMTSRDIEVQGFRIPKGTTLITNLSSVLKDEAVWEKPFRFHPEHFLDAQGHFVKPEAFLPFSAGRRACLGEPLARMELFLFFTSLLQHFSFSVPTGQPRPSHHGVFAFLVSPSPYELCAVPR
Chain of Cytochrome P450 2C19 (Homo sapiens) (P33261 whole entry, looked up): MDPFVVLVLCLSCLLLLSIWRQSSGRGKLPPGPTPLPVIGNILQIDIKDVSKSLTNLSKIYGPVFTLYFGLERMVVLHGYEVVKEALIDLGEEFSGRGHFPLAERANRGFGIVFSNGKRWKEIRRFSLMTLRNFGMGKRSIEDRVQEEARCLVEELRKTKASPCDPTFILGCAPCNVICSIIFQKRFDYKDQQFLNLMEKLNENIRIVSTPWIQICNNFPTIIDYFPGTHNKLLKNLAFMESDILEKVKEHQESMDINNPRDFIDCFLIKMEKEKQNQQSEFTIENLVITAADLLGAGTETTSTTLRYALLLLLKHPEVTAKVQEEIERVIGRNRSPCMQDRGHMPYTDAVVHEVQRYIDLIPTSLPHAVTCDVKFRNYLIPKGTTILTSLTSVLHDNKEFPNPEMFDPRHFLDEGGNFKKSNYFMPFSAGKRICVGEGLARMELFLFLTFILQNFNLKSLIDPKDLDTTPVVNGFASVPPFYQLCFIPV
Chain of Cytochrome P450 1A2 (Homo sapiens) (P05177 whole entry, looked up): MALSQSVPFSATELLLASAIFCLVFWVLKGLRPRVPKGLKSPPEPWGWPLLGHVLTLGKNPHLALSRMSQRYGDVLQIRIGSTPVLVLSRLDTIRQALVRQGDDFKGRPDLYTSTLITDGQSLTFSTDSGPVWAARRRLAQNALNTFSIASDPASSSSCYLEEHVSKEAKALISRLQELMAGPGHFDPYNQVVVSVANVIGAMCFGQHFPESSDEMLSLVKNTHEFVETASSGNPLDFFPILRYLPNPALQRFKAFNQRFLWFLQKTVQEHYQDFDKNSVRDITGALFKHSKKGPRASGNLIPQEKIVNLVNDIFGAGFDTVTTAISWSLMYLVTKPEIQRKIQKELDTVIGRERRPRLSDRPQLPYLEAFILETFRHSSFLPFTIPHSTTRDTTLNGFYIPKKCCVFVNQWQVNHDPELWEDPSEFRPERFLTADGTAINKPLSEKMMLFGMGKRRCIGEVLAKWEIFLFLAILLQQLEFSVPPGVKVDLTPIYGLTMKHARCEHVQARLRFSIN
Chain of Glucocorticoid receptor (Homo sapiens) (P04150 whole entry, looked up, the tested form may be a part): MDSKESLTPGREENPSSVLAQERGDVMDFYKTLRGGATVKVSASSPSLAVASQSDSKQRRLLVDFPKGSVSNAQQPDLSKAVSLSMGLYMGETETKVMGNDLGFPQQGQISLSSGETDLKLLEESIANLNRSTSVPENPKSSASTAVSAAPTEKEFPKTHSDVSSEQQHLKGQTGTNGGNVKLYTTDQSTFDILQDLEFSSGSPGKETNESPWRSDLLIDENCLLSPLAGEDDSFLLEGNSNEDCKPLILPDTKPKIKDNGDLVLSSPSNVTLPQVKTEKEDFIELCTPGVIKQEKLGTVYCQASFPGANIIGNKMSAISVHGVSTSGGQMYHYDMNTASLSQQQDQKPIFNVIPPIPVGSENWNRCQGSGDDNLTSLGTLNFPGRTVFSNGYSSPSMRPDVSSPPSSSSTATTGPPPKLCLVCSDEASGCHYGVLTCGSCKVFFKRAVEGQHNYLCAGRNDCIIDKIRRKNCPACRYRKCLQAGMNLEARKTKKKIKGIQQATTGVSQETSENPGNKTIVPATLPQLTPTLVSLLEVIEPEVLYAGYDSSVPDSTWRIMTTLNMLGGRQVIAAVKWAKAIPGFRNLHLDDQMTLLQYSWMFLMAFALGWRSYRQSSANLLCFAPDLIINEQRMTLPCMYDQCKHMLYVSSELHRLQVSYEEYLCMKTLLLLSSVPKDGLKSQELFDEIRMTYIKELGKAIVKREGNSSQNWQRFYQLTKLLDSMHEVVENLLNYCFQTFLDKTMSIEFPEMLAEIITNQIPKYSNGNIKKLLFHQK
Chain of Lysosomal acid glucosylceramidase (Homo sapiens) (P04062 whole entry, looked up): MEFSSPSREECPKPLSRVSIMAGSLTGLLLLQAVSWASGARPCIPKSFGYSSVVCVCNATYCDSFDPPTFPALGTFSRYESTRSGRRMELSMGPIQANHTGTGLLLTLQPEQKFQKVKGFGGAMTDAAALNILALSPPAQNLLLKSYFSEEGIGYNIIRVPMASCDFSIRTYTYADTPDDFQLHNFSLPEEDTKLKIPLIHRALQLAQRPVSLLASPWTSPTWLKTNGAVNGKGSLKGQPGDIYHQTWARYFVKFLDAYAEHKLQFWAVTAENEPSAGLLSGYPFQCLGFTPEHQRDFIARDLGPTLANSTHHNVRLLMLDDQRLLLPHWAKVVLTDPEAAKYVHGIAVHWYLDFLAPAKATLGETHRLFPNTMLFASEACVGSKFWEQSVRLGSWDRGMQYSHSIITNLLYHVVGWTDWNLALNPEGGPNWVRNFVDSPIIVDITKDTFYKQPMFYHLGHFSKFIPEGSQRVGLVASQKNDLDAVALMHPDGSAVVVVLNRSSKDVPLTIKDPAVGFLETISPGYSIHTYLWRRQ
Chain of 3',5'-cyclic-AMP phosphodiesterase 4B (Homo sapiens) (Q07343 whole entry, looked up): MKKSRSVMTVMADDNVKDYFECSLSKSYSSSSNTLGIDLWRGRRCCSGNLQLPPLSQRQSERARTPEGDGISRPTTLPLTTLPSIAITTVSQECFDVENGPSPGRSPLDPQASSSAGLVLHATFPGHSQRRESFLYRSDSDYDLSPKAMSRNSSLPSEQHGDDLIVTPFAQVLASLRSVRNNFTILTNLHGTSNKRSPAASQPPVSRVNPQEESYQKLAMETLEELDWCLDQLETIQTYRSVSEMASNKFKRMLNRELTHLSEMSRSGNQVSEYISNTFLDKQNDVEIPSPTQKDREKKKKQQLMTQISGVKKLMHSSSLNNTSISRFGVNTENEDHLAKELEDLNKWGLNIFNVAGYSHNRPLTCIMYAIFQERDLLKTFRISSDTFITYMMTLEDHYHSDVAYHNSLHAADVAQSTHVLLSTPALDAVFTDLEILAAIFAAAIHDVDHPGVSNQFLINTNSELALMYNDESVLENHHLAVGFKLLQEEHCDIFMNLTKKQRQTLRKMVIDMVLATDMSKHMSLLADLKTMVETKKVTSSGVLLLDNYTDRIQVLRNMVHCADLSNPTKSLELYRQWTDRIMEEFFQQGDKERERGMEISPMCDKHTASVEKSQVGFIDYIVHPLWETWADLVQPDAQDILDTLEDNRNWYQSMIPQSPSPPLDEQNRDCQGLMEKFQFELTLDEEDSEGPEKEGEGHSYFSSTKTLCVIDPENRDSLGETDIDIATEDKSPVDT

CC(CC(=O)O)(CC(=O)O)C(=O)O
inactive: Potency [1] > 11.4 µM | activity change, negative = inhibition [2] -0.949% | Potency [3] | activity change, negative = inhibition [4] 18.4% | activity, negative = inhibition [5] 9.05% | Potency [6] > 46 µM | Potency [7] > 9.22 µM | Potency [8] | Potency [9] | Potency [10] | Potency [11]

O=C(O)CCCc1ccc2ccc3ccccc3c2c1
inactive: Potency [1] > 11.4 µM | activity change, negative = inhibition [2] -11.1% | activity change, negative = inhibition [4] -6.89% | activity, negative = inhibition [5] -2.84% | Potency [6] > 46 µM | Potency [7] > 9.22 µM | Potency [8] | Potency [9] | Potency [10] | Potency [11]
active: Potency [3] 2 µM

CC[C@@]1([N+](=O)[O-])C[C@H]2C=C[C@@H]1C2
inactive: Potency [1] > 11.4 µM | activity change, negative = inhibition [2] 9.4% | activity change, negative = inhibition [3] -12.9% [at 2.29 µM] | activity change, negative = inhibition [4] 4.68% | activity, negative = inhibition [5] 3.53% | Potency [6] > 46 µM | Potency [7] > 9.22 µM | Potency [8] | Potency [9] | Potency [10] | Potency [11]

Cc1c(Cl)c(S(N)(=O)=O)cc(S(N)(=O)=O)c1NC(=O)c1ccc(Cl)cc1
inactive: Potency [1] > 11.4 µM | activity change, negative = inhibition [2] -4.6% | Potency [3] | activity change, negative = inhibition [4] 5.51% | activity, negative = inhibition [5] 5.58% | Potency [6] > 46 µM | Potency [7] > 9.22 µM | Potency [8] | Potency [9] | Potency [11]

O=C(O)C1CC2(C1)CC(C(=O)O)C2 (stereo not drawn)
inactive: Potency [1] > 11.4 µM | activity change, negative = inhibition [2] 1.62% | activity change, negative = inhibition [3] -6.3% [at 2.29 µM] | activity change, negative = inhibition [4] 10.7% | activity, negative = inhibition [5] 12.7% | Potency [6] > 46 µM | Potency [7] > 9.22 µM | Potency [8] | Potency [9] | Potency [11]

O=C(N[C@@]1(C(=O)O)C[C@@H]1c1ccccc1)c1ccccc1
inactive: Potency [1] > 11.4 µM | activity change, negative = inhibition [2] 7.86% | Potency [3] | activity change, negative = inhibition [4] 18.8% | activity, negative = inhibition [5] 10.3% | Potency [6] > 46 µM | Potency [7] > 9.22 µM | Potency [8] | Potency [9] | Potency [11]

c1ccc2c(c1)c1ccccc1n2Cn1c2ccccc2c2ccccc21
inactive: Potency [1] > 11.4 µM | activity change, negative = inhibition [2] 10.8% | activity change, negative = inhibition [4] -5.02% | activity, negative = inhibition [5] 8.5% | Potency [6] > 46 µM | Potency [7] > 9.22 µM | Potency [8] | Potency [9]
active: Potency [3] 0.251 µM | Potency [11] 0.398 µM

Cn1c(=O)c2c(nc(Cc3ccccc3)n2CC(=O)O)n(C)c1=O
inactive: Potency [1] > 11.4 µM | activity change, negative = inhibition [2] 6.03% | activity change, negative = inhibition [3] -13.2% [at 2.29 µM] | activity change, negative = inhibition [4] 0.0397% | activity, negative = inhibition [5] 10.4% | Potency [6] > 46 µM | Potency [7] > 9.22 µM | Potency [8] | Potency [9] | Potency [11]

CS[C@]12C(=O)C[C@]3(C)[C@@H](CC[C@@]3(O)C(=O)CO)[C@@H]1CCC1=CC(=O)CC[C@]12C
inactive: Potency [1] > 11.4 µM | activity change, negative = inhibition [2] 0.905% | activity change, negative = inhibition [3] -24.3% [at 2.29 µM] | activity change, negative = inhibition [4] 1.52% | activity, negative = inhibition [5] -2.04% | Potency [6] > 46 µM | Potency [7] > 9.22 µM | Potency [8] | Potency [9]
active: Potency [11] 3.16 µM

Cn1c([N+](=O)[O-])cnc1CN1CCN(CCO)CC1
inactive: Potency [1] > 11.4 µM | activity change, negative = inhibition [2] 11% | activity change, negative = inhibition [3] 9.2% [at 2.29 µM] | activity change, negative = inhibition [4] 2.86% | activity, negative = inhibition [5] 10.3% | Potency [6] > 46 µM | Potency [7] > 9.22 µM | Potency [8] | Potency [9] | Potency [11]

O=C(O)C(Cc1cccs1)C(=O)O
inactive: Potency [1] > 11.4 µM | activity change, negative = inhibition [2] 7.58% | activity change, negative = inhibition [3] -2.1% [at 2.29 µM] | activity change, negative = inhibition [4] 8.62% | activity, negative = inhibition [5] 0.541% | Potency [6] > 46 µM | Potency [7] > 9.22 µM | Potency [8] | Potency [9] | Potency [11]

O=C(O)C/C(=C\c1ccco1)C(=O)O
inactive: Potency [1] > 11.4 µM | activity change, negative = inhibition [2] 8.65% | activity change, negative = inhibition [3] -11.8% [at 2.29 µM] | activity change, negative = inhibition [4] 9.1% | activity, negative = inhibition [5] 7.2% | Potency [6] > 46 µM | Potency [7] > 9.22 µM | Potency [8] | Potency [9] | Potency [11]

Cc1cn(CC[C@H](N)C(=O)O)c(=O)[nH]c1=O
inactive: Potency [1] > 11.4 µM | activity change, negative = inhibition [2] 0.888% | Potency [3] | activity change, negative = inhibition [4] -6.68% | activity, negative = inhibition [5] 16.3% | Potency [6] > 46 µM | Potency [7] > 9.22 µM | Potency [8] | Potency [9] | Potency [11]
